Consider 40 molecules from PubChem BioAssay (EPA / NIEHS).

Structures are written as SMILES. Records with an inconclusive call do not appear. Activity calls are given as the source filed them. How the source made its calls: active means hit-call score of the fitted dose curve at least 0.9, where 1 is the maximum; inconclusive means response in the unintended direction; inactive means score below 0.9.

Chain of Oxysterols receptor LXR-beta (Homo sapiens) (P55055 whole entry, looked up, the tested form may be a part): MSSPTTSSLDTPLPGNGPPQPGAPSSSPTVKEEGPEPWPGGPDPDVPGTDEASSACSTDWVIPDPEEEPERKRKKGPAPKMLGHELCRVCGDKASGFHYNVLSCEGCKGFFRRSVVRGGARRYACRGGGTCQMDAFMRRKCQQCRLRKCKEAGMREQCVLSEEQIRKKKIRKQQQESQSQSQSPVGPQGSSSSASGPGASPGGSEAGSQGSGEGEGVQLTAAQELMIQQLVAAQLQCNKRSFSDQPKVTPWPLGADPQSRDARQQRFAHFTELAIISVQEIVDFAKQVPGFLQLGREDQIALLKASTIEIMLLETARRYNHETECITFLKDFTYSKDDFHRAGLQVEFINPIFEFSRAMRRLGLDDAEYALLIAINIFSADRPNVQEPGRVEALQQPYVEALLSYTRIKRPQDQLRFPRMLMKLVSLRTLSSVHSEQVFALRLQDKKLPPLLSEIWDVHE

This experiment addresses Oxysterols receptor LXR-beta (Homo sapiens) (UniProt P55055). The experiment can be described thus: ATG_LXRb_TRANS: Attagene TRANS-FACTORIAL HepG2 Assay for human Liver X Receptor beta (LXRb) (AID 2282981). The following applies: HepG2 Attagene TRANS GAL4-LXRb reporter, mRNA. The method, then:
ATG_TRANS is a cell-based, multiplexed-readout assay that uses HepG2, a human liver cell line, with measurements taken at 24 hours after chemical dosing in a 24-well plate.ATG_LXRb_TRANS is one of 30 assay component(s) measured or calculated from the ATG_TRANS assay. It is designed to make measurements of mRNA induction, a form of inducible reporter, as detected with fluorescence intensity signals by Reverse transcription polymerase chain reaction (RT-PCR) and Capillary electrophoresis technology.Data from the assay component ATG_LXRb_TRANS was analyzed into 1 assay endpoint. This assay endpoint, ATG_LXRb_TRANS, was analyzed in the positive analysis fitting direction relative to DMSO as the negative control and baseline of activity. Using a type of inducible reporter, measures of mRNA for gain-of-signal activity can be used to understand the reporter gene at the transcription factor-level as they relate to the gene NR1H2. Furthermore, this assay endpoint can be referred to as a primary readout, because this assay has produced multiple assay endpoints where this one serves a reporter gene function. To generalize the intended target to other relatable targets, this assay endpoint is annotated to the nuclear receptor intended target family, where the subfamily is non-steroidal.
Human liver HepG2 cells are transiently transfected with multiple reporter transcription units (MRTUs) in 6-well plates using FuGene 6 reagent (Roche; 3 ml FuGene/1 mg DNA). The MRTU constructs are regulated by a cis-regulating element (promoter). […] A major difference between the CIS and TRANS system is that in CIS activities of endogenous TFs are measured, whereas the TRANS assay evaluates changes in activities of exogenous, chimeric NR-Gal4 proteins. […] At the end of 24 hour incubation, total RNA was isolated using TriZol reagent (Invitrogen). The isolated RNA is then reverse-transcribed using oligo(dT) primer and Mo-MLV reverse transcriptase (Invitrogen) with DNAse I (Ambion) treatment for 30 min. The one-tenth of the produced cDNA was amplified by PCR using Taq DNA polymerase (Invitrogen) and two reporter sequence-specific primers. The PCR products were fluorescently labeled by primer extension with 6-arboxyfluorescein (6-FAM) 5'-labeled reporter sequence-specific primer (2 min at 95 C, 20 s at 68 C and 10 min at 72 C) and these products were digested with 5U of HpaI (New England Biolabs) for 2h at 37 C. The fragments were purified using Qiaquick PCR columns (Qiagen), analyzed on an ABI 3130xL genetic analyzer (Applied Biosystems) with peak positions identified by using a set of X-rhodamine (ROX)-labeled MapMarker1000 molecular weight standards (BioVentures). The raw capillary electrophoresis data was processed using Attagraph software (Attagene).
As to `CCCCNP(N)(N)=S`, the molecule was classed as inactive.
Still for that read-out and setting: the entry for `CN(C)N` is “inactive”.
`O=C1C(Cl)=C(Cl)C(=O)C(Cl)=C1Cl`: the molecule was classed as inactive.
For the molecule `O=S(=O)(O)OOS(=O)(=O)O`, the call was inactive.
For `BrCBr`, the call was inactive.
As for `CC(=O)c1cc2c(cc1C)C(C)(C)C(C)CC2(C)C` (stereo not given), the call was inactive.
With `c1ccc(Nc2ccc3ccccc3c2)cc1`, the result was inactive.
In the case of `CC(C)CCCCCCCOP(=O)(Oc1ccccc1)Oc1ccccc1`, the call was inactive.
In the case of `C=C(Cl)CCl`, the result was inactive.
The same measure, in the same setting: the entry for `CC1CCCC1.[C-]#[O+].[C-]#[O+].[C-]#[O+].[Mn]` is “inactive”; for `[Cl][Sb]([Cl])[Cl]` it is “inactive”; for `CC(C)C#N` it is “inactive”.
`C[C@]12CC[C@H](O)C[C@H]1CC[C@@H]1[C@@H]2C[C@@H](O)[C@]2(C)[C@@H](C3=CC(=O)OC3)CC[C@]12O`: the result was inactive.
With `O=C1Nc2ccc(Cl)cc2C(c2ccccc2)=NC1O` (stereo not given), the molecule was classed as inactive.
Consider `N#Cc1cc(I)c(O)c(I)c1`, for which the call was inactive.
Turning to `CCNCC`, the molecule was classed as inactive.
On to `CCOC(=O)N(C)N=O`, for which the call was inactive.
As to `O=C(NC(=O)c1c(F)cccc1F)Nc1ccc(Oc2ccc(C(F)(F)F)cc2Cl)cc1F`, the molecule was classed as inactive.
Consider `C[N+](=O)[O-]`, for which the molecule was classed as inactive.
Consider `O=P1(NCCCl)OCCCN1CCCl` (stereo not given), for which the call was inactive.
For the molecule `CC(C)(Cl)Cl`, the outcome was inactive.
Take `c1cc(OCC2CO2)ccc1Cc1ccc(OCC2CO2)cc1` (stereo not given): the molecule was called inactive.
On to `CC(C)(c1cc(Cl)c(O)c(Cl)c1)c1cc(Cl)c(O)c(Cl)c1`, for which the call was inactive.
`O=S(=O)(c1ccccc1)c1ccccc1`: the call was inactive.
Turning to `Cc1ncc(C[n+]2csc(CCO)c2C)c(N)n1`, the outcome was inactive.
As to `NNc1ccccc1`, the molecule was classed as inactive.
Consider `CC1(C)CC(=O)CC(C)(C)N1[O]`, for which the outcome was inactive.
Consider `O=C=Nc1ccccc1`, for which the outcome was inactive.
What is called AC50 is the concentration giving half of the maximal activity seen. Consider `Nc1c(Cl)c(Cl)c(Cl)c(Cl)c1Cl`, for which the AC50 is 26.1 µM (active).
`[N-]=[N+]=CC(=O)OC[C@H](N)C(=O)O`: the outcome was inactive.
As for `CCCCOP(=O)(O)OCCCC`, the outcome was inactive.
On the same count and under the same terms, the entry for `C=CC(=O)OCC(CC)CCCC` (stereo not given) is “inactive”.
With `Cc1ccccc1CCl`, the result was inactive.
Take `CCOC(=O)C1OC1(C)c1ccccc1` (stereo not given): the outcome was inactive.
`Nc1ccccc1C(=O)OCCc1ccccc1`: the result was inactive.
As to `O=P(O)(Oc1ccccc1)Oc1ccccc1`, the molecule was classed as inactive.
Turning to `CNC(=O)Oc1cc(C)c(SC)c(C)c1`, the outcome was inactive.
With `c1ccc2c(c1)CCCC2`, the outcome was inactive.
Consider `O=S(=O)(O)O`, for which the result was inactive.
Consider `CN1C[C@H](C(=O)N[C@]2(C)O[C@@]3(O)[C@@H]4CCCN4C(=O)[C@H](Cc4ccccc4)N3C2=O)C=C2c3cccc4[nH]cc(c34)C[C@H]21`, for which the result was inactive.
